Test results as given in the supplement of paper PMC6555819.

Assays:
Test in all cases: PBM binding z-score (relative to random genomic background probes); higher = stronger binding; sequences stand for … in GC…GCGATTGACAGCGTAGAATGAAGG
[1] = tested on: FXR:RXRa (NR concentration 270 nM, RXRa partner concentration 90 nM)
Method in brief: (§1)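 Custom Agilent 4×180K protein-binding microarrays carried double-stranded probes, each with a 34-nt variable region. These regions held direct-repeat seeds, single-nucleotide variants, half-site ablations and random human genomic background sequences. Ligand-free nuclear receptor dimers were incubated on the arrays for 1 h, antibodies against each partner (one per run) detected binding, and scanned fluorescence was regression-normalized. Binding z-scores take the random background probes as reference.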

[2] = tested on: LXRa:RXRa (NR concentration 270 nM, RXRa partner concentration 90 nM)
Method in brief: as §1

[3] = tested on: LXRa homodimer (NR concentration 270 nM)
Method in brief: as §1

[4] = tested on: LXRb:RXRa (NR concentration 270 nM, RXRa partner concentration 90 nM)
Method in brief: as §1

[5] = tested on: LXRb homodimer (NR concentration 270 nM)
Method in brief: as §1

[6] = tested on: PPARa:RXRa (NR concentration 270 nM, RXRa partner concentration 90 nM)
Method in brief: as §1

[7] = tested on: PPARg:RXRa (NR concentration 180 nM, RXRa partner concentration 90 nM)
Method in brief: as §1

[8] = tested on: PPARg:RXRa 270nM:90nM, anti-RXR (NR concentration 270 nM, RXRa partner concentration 90 nM)
Method in brief: as §1

[9] = tested on: PPARg:RXRa 30nM:10nM, anti-RXR (NR concentration 30 nM, RXRa partner concentration 10 nM)
Method in brief: as §1

[10] = tested on: PPARg:RXRa 90nM:30nM, anti-RXR (NR concentration 90 nM, RXRa partner concentration 30 nM)
Method in brief: as §1

[11] = tested on: PPARg:RXRa DBDmut IVT, anti-RXR (DBD mutation: RXRa K156A/R161A, NR concentration 270 nM, RXRa partner concentration 90 nM)
Method in brief: as §1

[12] = tested on: PPARg:RXRa IVT, anti-PPARg (NR concentration 270 nM, RXRa partner concentration 90 nM)
Method in brief: as §1

[13] = tested on: PPARg DBDmut:RXRa IVT, anti-PPARg (DBD mutation: PPARg1 K132A/R137A, NR concentration 270 nM, RXRa partner concentration 90 nM)
Method in brief: as §1

[14] = tested on: PPARg DBDmut IVT, anti-PPARg (DBD mutation: PPARg1 K132A/R137A, NR concentration 270 nM)
Method in brief: as §1

[15] = tested on: PPARg homodimer (NR concentration 180 nM)
Method in brief: as §1

[16] = tested on: PXR:RXRa (NR concentration 270 nM, RXRa partner concentration 90 nM)
Method in brief: as §1

[17] = tested on: PXR homodimer (NR concentration 270 nM)
Method in brief: as §1

[18] = tested on: RARa:RXR (NR concentration 270 nM, RXRa partner concentration 90 nM)
Method in brief: as §1

[19] = tested on: RARa homodimer (NR concentration 270 nM)
Method in brief: as §1

[20] = tested on: RARb:RXRa (NR concentration 270 nM, RXRa partner concentration 90 nM)
Method in brief: as §1

Sequence	PBM binding z-score [1]	PBM binding z-score [2]	PBM binding z-score [3]	PBM binding z-score [4]	PBM binding z-score [5]	PBM binding z-score [6]	PBM binding z-score [7]	PBM binding z-score [8]	PBM binding z-score [9]	PBM binding z-score [10]	PBM binding z-score [11]	PBM binding z-score [12]	PBM binding z-score [13]	PBM binding z-score [14]	PBM binding z-score [15]	PBM binding z-score [16]	PBM binding z-score [17]	PBM binding z-score [18]	PBM binding z-score [19]	PBM binding z-score [20]
TATCCTAGGTCATGGGCCAGTATACCACGCGAAC	5	5.58	3.83	3.5	1.69	4.57	5.5	5.51	3.05	4.89	4.23	5.29	1.4	1.68	1.22	2.25	0.762	2.93	1.01	4.06
TCTTGTAGATCAATAGAGGTAAAGAAAGTGCGCT	0.355	0.562	-0.497	0.281	-0.231	0.706	-0.0447	1.14	2.57	1.62	1.51	0.822	0.0443	0.312	-0.815	0.573	0.0758	0.505	-0.142	-0.0126
GCAACTGGGGCATCAGCAGGTTACCATAACTTAA	-0.117	-0.265	-0.205	1.08	-0.444	1.83	2.26	1.76	0.0895	1.1	5.86	5.15	-0.129	0.0733	0.577	0.0192	-0.0956	0.138	-0.393	0.963
CTACCAAGGTGAACAAGGTCGTTGACTACTATTC	1.83	1.79	0.0971	1.79	-0.0485	2.65	1.41	1.68	0.448	0.985	2.76	2.84	0.603	0.324	0.75	2.98	2.72	2.61	0.269	2.29
CAAACTAGGTCAAGGTCAGAGTCGGTTTGTGCCA	5.93	4.35	1.98	3.26	0.405	5.7	9.05	7.77	6.36	8.17	8.39	8.85	4.94	5.19	4.13	4.13	1.18	4.4	2.46	5.06
CGTCAAAGTTGAACTAAGGTAACGTAAAGCACGC	2.71	3.29	3.88	1.57	0.134	2.26	1.45	2.65	0.653	2.03	0.422	1.2	1.41	0.838	0.99	2.35	0.717	2.08	0.0339	2.17
CTACCAAGGTGAACACGGTCGTTGATTACTATTC	0.926	0.679	0.219	1.01	-0.319	1.35	0.647	0.659	-0.147	0.147	2.72	2.43	0.613	-0.0431	0.251	0.292	0.00892	0.57	0.749	1.88
GCTGCTTGGTCAGGTTGGTCAGCTAACGGGTACG	-0.11	-0.383	-0.554	-0.457	-0.187	-0.407	-0.682	-0.648	-0.905	-1.09	-0.165	0.0885	-0.778	-0.893	-0.123	-0.298	-0.597	-0.108	-0.538	0.63
TCTGCTAGGTCAGTTGGTCGGCTAACGAGCTGCC	0.77	0.605	-0.503	0.189	0.554	1.17	-0.329	1.54	1.35	1.7	2.4	2.52	-0.323	0.245	-0.547	-0.0242	-0.996	0.254	-0.776	3.2
TCTTGTAGATCAATAGAGGCTAAGAAAGTGCGCT	0.509	0.411	-0.573	0.151	-0.421	0.411	-0.238	0.977	2.4	1.84	1.51	0.473	0.414	0.266	0.0391	0.573	0.17	0.468	-0.133	0.203
ATATGTAGGTTATCGGATCATTCAGTTTGCGCAT	0.778	1.32	0.544	0.974	0.803	3.32	4.5	4.3	2.14	3.56	7.18	6.73	2.24	2.07	1.46	0.908	0.884	1.05	1.48	0.993
GGAACGAGGGCAAAGTTGATGGCATCTGTCGACG	1.36	1.13	-0.0159	0.949	-0.264	4.09	6.37	6.89	5.45	6.81	4.48	4.33	0.423	0.295	0.411	1.39	0.213	1.59	-0.52	2.48
TCAGACCGGTGAAGGTAACTCAGGTACGCAGTCG	0.557	1.33	-0.308	0.535	-0.714	0.614	0.21	1.47	3.08	2.23	1.9	0.032	-0.824	-0.847	-0.31	0.238	-0.147	0.303	-0.254	0.335
CCTACTGGGCCACGAAAGATCATTGATTCAGTGA	-0.333	-0.132	-0.275	-0.437	-0.666	0.946	1.67	1.31	0.112	0.519	5.69	5.25	0.632	-0.411	0.215	-0.421	-0.111	-0.0697	-0.401	0.211
